Experimental data: PubChem BioAssay (NCATS)
Calls of active or inactive are those of the source. The call rests on the fitted dose curve; in most records, active means well fitted activation curve with a large enough effect; inconclusive means small, poorly fitted or top-dose-only effect; inactive means flat fitted curve, though single readings scatter.

Assay: Cellular Toxicity (caspase-3) N2a (AID 665);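 further: compound exposure lasted 16 h at 37 °C before readout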
Settings: N2a cells, luminescence; Potency: caspase-3 activation; series mostly up to 92.2 µM; caspase-3 activation: at the top concentration
Description: NIH Chemical Genomics Center [NCGC]
NIH Molecular Libraries Screening Centers Network [MLSCN]
National Institutes of Environmental Health Sciences [NIEHS]
National Toxicology Program [NTP]
We have developed a 1536-well cell-based assay for quantitative high throughput screening (qHTS) against a number of cell lines to determine in vitro caspase 3/7 activity of small molecules. This particular assay uses the N2a cell line which is derived from mouse neuroblastoma.
NCGC Assay Protocol Summary:
The Caspase-Glo 3/7 assay (Promega) is a homogeneous method to measure caspase-3 and caspase-7 activities in cultured cells. The quantitation of caspase 3/7 activity is based on the cleavage of a peptide-aminoluciferin substrate. After caspase cleaves the substrate the free aminoluciferin is liberated and serves as the substrate of luciferase, which generates the light. The luminescent signal is proportional to the amount of caspase 3/7 activity present.
Using the Caspase-Glo 3/7 assay, the amount of caspase 3/7 activity was measured in the N2a cells with complete culture medium following compound treatment for 16 hours. The assay was performed in opaque white 1536-well plates. In the screen, staurosporine and doxorubicin were used as positive controls. Library compounds were measured for their ability to cause the activation of caspase 3/7 in the cell line, as reflected by an increase in luminescence signal, in a concentration-dependent manner. Data were normalized to the controls for basal activity (DMSO only) and 100% stimulation (10 uM staurosporine). AC50 values were determined from concentration-response data modeled with the standard Hill equation.
qHTS protocol for caspase 3/7 assay in mouse N2a cell line
[Step] [Parameter] [Value] [Description]
1. Reagent; 5 uL; 1500 mouse N2a cells/well
2. Time; 5 hr; 37 °C incubation
4. Controls; 23 nL; doxorubicin 7 pM to 100 uM & staurosporine 1.4 pM to 20 uM
5. Time; 16 hr; 37 °C incubation
6. Reagent; 5 uL; Caspase-Glo 3/7 reagent
7. Time; 1 hr; Room Temperature
8. Detection; Luminescence; Viewlux plate reader
Keywords: caspase 3/7, apoptosis, mouse N2a cell line, luminescence, NTPHTS, NTPHTS_NCGC, NIEHS, EPA, DSSTox, MLSMR, MLSCN, NIH Roadmap, qHTS, NCGC
Potency means the concentration at half of the fitted maximal effect.

| SMILES | caspase-3 activation | Potency |
| --- | --- | --- |
| CC(C)NCC(O)COc1cccc2ccccc12 (stereo not drawn) | -1.9% (inactive) |  |
| COc1cc(CNC(=O)CCCC/C=C/C(C)C)ccc1O | -6.73% (inactive) |  |
| Nc1ccc(O)c([N+](=O)[O-])c1 | 8.82% (inactive) |  |
| c1ccc2sc(SSc3nc4ccccc4s3)nc2c1 | 0.995% (inactive) |  |
| CCCCCCCCCCCCCCCCCC(=O)O | -0.788% (inactive) |  |
| O=c1cc(-c2ccccc2)oc2ccccc12 | -10.2% (inactive) |  |
| CN(C)c1ccc(N=NS(=O)(=O)O)cc1 | -1.36% (inactive) |  |
| NCCO | -5.76% (inactive) |  |
| Nc1ccc([N+](=O)[O-])cc1O | -1.91% (inactive) |  |
| Nc1nc2ccc([N+](=O)[O-])cc2s1 | -13.3% (inactive) |  |
| Nc1ccc(O)c(C(=O)O)c1 | -11.3% (inactive) |  |
| O=C(O)c1cc(O)c(O)c(O)c1 | -12.8% (inactive) |  |
| c1cnc2c(c1)ccc1cccnc12 | -1.16% (inactive) |  |
| CC1(C)S[C@@H]2[C@H](NC(=O)[C@H](N)c3ccccc3)C(=O)N2[C@H]1C(=O)O | -2.71% (inactive) |  |
| C#C[C@]1(O)CC[C@H]2[C@@H]3CCc4cc(O)ccc4[C@H]3CC[C@@]21C | 1.6% (inactive) |  |
| CCCOC(=O)c1ccc(O)cc1 |  | inactive |
| CN1CCC[C@H]1c1cccnc1 | -1.5% (inactive) |  |
| CN(C)c1ccc(C(=C2C=CC(=[N+](C)C)C=C2)c2ccccc2)cc1 |  | 79.4 nM (active) |
| Oc1ccccc1O | 8.48% (inactive) |  |
| O=C(O)/C=C\C(=O)O | 0.911% (inactive) |  |
| CN(C)CCC(c1ccc(Cl)cc1)c1ccccn1 (stereo not drawn) | 0.792% (inactive) |  |
| S=c1[nH]c2ccccc2s1 | -1.68% (inactive) |  |
| O=C1CN(/N=C/c2ccc([N+](=O)[O-])o2)C(=O)N1 | 3.43% (inactive) |  |
